# From ChEMBL document CHEMBL1157539, “Thousands of chemical starting points for antimalarial lead identification” (Nature, 2010)
# Legend:
# Assay type in all cases: functional
# Plasmodium falciparum [1] = assay: GSK_TCMDC: Inhibition of Plasmodium falciparum 3D7 in whole red blood cells, using parasite LDH activity as an index of growth. Test compounds present at 2uM
# Plasmodium falciparum [2] = assay: GSK_TCMDC: Inhibition of Plasmodium falciparum Dd2 in whole red blood cells, using parasite LDH activity as an index of growth. Test compounds present at 2uM
# HepG2 = assay: GSK_TCMDC: Percent inhibition of human HepG2 cell line. Test compounds present at 10uM.
SMILES,Inhibition (Plasmodium falciparum [1]) [%],Inhibition (Plasmodium falciparum [2]) [%],Inhibition (HepG2) [%]
CCOC(=O)c1ccc(NC(=O)NC2CCN(CCCCCNC(=O)/C=C/c3ccc(Cl)c(Cl)c3)C2)cc1 (stereo not given),98,0,23
CCc1ccc(C2CCN(CCCCNC(=O)c3ccc(NC(=O)c4ccc(Cl)cc4)cc3)CC2)c(OC(C)=O)c1,91,100,48
Br.CC1(C)NC(N)=NC(=N)N1OCCCCCOc1ccccc1,95,97,61
COc1ccccc1Cc1c(C)nc2nc(N)nc(N)c2c1C.Cl,96,2,69
CCOc1cc(C(=O)NC2CC(C)(C)NC(C)(C)C2)ccc1-c1cc2cc(Cl)c(Cl)cc2[nH]1,100,46,37
O=C(/C=C/c1cccc(OC(F)(F)F)c1)NCCCCCN1CCC(c2c[nH]c3ccccc23)CC1,93,13,27
Cc1ccc(O)cc1Nc1ccnc2ccc(-c3csc(CNCCN4CCOCC4)n3)cc12,100,97,0
COc1ccc(Nc2nccc(N3CCC(NC(=O)c4cccc(NC(C)=O)c4)C3)n2)cc1 (stereo not given),92,84,0
CN(C)CCCNc1nccc(N(C)c2ccc(NC(=O)Nc3cc(C(F)(F)F)ccc3F)cc2)n1.O=C(O)C(F)(F)F,93,25,97
Cc1cccc(NC(=O)NC2CCN(CCCCCNC(=O)/C=C/c3ccc(Cl)c(Cl)c3)CC2)c1,100,21,34
